Measured values published in PubChem BioAssay.
Activity calls are given as the source filed them.

What was measured:
[1] = biological target: Albumin (Bos taurus) (UniProt P02769); assay: compounds binding labelled BSA control protein – biochemical, small-molecule microarray, Alexa647 label, 635/667 nm fluorescence, artefact control for SMM control protein annotation, profiling panel (AID 1118); details: BSA-A647 binding, fluorescence 635 nm, higher = more signal;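 note: score merges 667 nm emission intensity and signal-to-noise per printed compound spot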
Albumin (Bos taurus), sequence (P02769 whole entry, looked up): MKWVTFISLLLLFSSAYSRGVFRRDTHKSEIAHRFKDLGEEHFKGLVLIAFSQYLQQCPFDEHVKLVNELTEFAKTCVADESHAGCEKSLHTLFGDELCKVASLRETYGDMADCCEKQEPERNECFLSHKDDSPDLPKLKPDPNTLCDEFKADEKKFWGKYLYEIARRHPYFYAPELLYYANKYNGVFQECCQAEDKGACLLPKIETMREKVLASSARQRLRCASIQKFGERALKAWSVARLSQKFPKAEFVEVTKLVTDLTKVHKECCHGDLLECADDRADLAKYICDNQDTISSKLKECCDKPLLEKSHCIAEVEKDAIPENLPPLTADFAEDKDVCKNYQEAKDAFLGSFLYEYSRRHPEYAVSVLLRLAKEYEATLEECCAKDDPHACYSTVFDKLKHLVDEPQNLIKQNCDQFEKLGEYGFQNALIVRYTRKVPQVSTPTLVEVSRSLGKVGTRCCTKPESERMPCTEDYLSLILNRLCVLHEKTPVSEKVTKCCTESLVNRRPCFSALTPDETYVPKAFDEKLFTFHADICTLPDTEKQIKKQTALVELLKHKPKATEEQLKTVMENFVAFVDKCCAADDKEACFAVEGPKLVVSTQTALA

[2] = probe aXIP binding to arrayed compounds – biochemical, NeuroSMM set, 635/667 nm fluorescence, primary screen (AID 1119); details: small-molecule microarray, higher = more signal, called active from +8 up or from −8 down;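 note: probe is the protein aXip251-270 applied at 1 µg/mL to compound-printed slides; binding of probe to printed compounds measured as 667 nm fluorescence plus signal to noise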
[3] = probe aNOTCH3 binding on compound microarray – biochemical, small-molecule microarray, 635/667 nm fluorescence, primary screen (AID 1120); details: higher = more signal;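 note: probe is a biotin-tagged antibody raised against NOTCH3 rather than NOTCH3 protein; score merges spot fluorescence near 667 nm with spot signal to noise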
[4] = probe aNOTCH2 binding on compound microarray – biochemical, small-molecule microarray, 635/667 nm fluorescence, primary screen (AID 1121); details: higher = more signal;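 note: score merges feature fluorescence read at 667 nm with its signal to noise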
[5] = biological target: Carbonic anhydrase 2 (Homo sapiens) (UniProt P00918); assay: compounds binding carbonic anhydrase 2 – biochemical, small-molecule microarray, Alexa647-labelled CAII, profiling panel (AID 1122); details: CAII-A647 binding fluorescence, higher = more signal
[6] = COS7 lysate on small-molecule microarray, probe aHis, 635 nm (AID 1123); details: COS7 cell lysate, fluorescence, higher = more signal;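 note: z-score combines 667nm fluorescence intensity with signal-to-noise per printed compound spot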
[7] = probe aLAP1 signal on lysate-treated microarray – cell lysate, small-molecule microarray, COS7 lysate, primary screen (AID 1124); details: probe aLAP1, fluorescence, higher = more signal;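 note: lysate comes from COS7 cells expressing LAP1 and is applied at 0.3 µg/mL; score merges spot fluorescence near 667 nm with signal-to-noise over triplicate slides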
[8] = test system: Sam68 (KHDRBS1); assay: compounds binding KHDRBS1 protein – biochemical, small-molecule microarray, 635 nm fluorescence, primary screen (AID 1125); details: higher = more signal;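 note: score merges 667 nm channel intensity with signal to noise over triplicate slides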
[9] = test system: Chordin-like protein 2 (CHRDL2); assay: compounds binding chordin-like 2 – biochemical, small-molecule microarray, 635 nm fluorescence, primary screen (AID 1126); details: fluorescence 635 nm, higher = more signal;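 note: printed compound slides probed with Chrdl2 protein at 4 µg/mL for 1 h at 4 C; score merges 667 nm emission intensity with signal to noise over three replicate slides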
[10] = biological target: Concanavalin-A (Canavalia ensiformis) (UniProt P02866); assay: compounds binding concanavalin A lectin – biochemical, small-molecule microarray, Alexa647 label, 635 nm, artefact control for SMM control protein annotation, primary screen (AID 1127); details: ConA-A647 binding fluorescence, higher = more signal;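 note: z combines 667 nm emission intensity with signal-to-noise across three replicate slides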
Concanavalin-A (Canavalia ensiformis), sequence (P02866 whole entry, looked up): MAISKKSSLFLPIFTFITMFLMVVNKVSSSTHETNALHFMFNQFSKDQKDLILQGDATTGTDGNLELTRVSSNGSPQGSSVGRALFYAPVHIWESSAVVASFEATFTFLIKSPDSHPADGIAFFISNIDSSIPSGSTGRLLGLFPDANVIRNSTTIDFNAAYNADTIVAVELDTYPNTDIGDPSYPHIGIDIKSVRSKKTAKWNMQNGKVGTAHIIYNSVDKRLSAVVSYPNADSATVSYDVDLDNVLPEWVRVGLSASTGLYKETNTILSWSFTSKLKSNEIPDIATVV

[11] = compounds binding Alexa647 anti-His antibody – biochemical, small-molecule microarray, 635 nm fluorescence, artefact control for SMM control protein annotation, primary screen (AID 1128); details: higher = more signal;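 note: score merges feature fluorescence with signal-to-noise for each printed compound spot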
[12] = test system: Human papillomavirus type 1a E7 protein (residues 1-88); assay: HPV1a E7 small-molecule binders, primary screen, biochemical, small-molecule microarray, residues 1-88, 635 nm (AID 1129); details: small-molecule microarray binding, fluorescence 635 nm; higher = more signal
[13] = biological target: Focal adhesion kinase 1 (Homo sapiens) (UniProt Q05397); assay: PTK2 protein binding on printed compound slides – biochemical, small-molecule microarray, 635/667 nm fluorescence, BSA, DTT, primary screen (AID 1130); details: 635 nm fluorescence, higher = more signal;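 note: composite of spot emission at 667 nm and signal to noise over triplicate slides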
Focal adhesion kinase 1 (Homo sapiens), sequence (Q05397 whole entry, looked up): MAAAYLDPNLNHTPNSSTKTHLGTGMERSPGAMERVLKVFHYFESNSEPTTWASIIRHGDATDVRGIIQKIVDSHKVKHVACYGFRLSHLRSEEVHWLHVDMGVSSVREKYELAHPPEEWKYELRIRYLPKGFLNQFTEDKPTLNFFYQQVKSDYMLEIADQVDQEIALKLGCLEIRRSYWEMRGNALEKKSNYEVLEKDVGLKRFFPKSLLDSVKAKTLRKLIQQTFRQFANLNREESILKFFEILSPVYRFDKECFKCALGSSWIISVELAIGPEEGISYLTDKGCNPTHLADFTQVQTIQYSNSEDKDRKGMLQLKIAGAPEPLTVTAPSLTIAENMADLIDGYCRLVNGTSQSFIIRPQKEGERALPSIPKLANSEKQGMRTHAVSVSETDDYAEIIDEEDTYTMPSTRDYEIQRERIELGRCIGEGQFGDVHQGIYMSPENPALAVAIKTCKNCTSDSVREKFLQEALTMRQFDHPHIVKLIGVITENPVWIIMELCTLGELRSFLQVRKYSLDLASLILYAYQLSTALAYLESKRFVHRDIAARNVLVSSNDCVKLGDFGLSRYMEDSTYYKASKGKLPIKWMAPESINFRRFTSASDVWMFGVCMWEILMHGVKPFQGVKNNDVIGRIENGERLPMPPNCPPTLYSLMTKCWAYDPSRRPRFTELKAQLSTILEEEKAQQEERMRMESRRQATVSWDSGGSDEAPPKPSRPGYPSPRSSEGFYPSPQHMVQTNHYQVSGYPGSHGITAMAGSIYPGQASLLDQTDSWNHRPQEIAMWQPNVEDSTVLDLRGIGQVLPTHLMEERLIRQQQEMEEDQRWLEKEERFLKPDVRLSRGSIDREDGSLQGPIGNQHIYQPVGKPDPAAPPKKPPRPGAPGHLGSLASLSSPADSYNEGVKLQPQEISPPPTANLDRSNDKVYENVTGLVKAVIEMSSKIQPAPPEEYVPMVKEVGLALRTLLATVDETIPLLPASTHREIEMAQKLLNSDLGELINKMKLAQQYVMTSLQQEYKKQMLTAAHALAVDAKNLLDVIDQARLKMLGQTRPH

[14] = test system: Fibrinogen (Alexa647-labelled); assay: Alexa647-fibrinogen binding to printed small molecules – biochemical, small-molecule microarray, 635/667 nm fluorescence, artefact control for SMM control-protein annotation, profiling panel (AID 1131); details: fibrinogen-A647 binding fluorescence, higher = more signal;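 note: z-score merges 667 nm fluorescence with per-spot signal-to-noise over triplicate slides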
[15] = biological target: Follistatin (Homo sapiens) (UniProt P19883); assay: FST protein binding to printed compounds – biochemical, small-molecule microarray, 635/667 nm fluorescence, primary screen (AID 1132); details: 635 nm fluorescence, higher = more signal
Follistatin (Homo sapiens), sequence (P19883 whole entry, looked up): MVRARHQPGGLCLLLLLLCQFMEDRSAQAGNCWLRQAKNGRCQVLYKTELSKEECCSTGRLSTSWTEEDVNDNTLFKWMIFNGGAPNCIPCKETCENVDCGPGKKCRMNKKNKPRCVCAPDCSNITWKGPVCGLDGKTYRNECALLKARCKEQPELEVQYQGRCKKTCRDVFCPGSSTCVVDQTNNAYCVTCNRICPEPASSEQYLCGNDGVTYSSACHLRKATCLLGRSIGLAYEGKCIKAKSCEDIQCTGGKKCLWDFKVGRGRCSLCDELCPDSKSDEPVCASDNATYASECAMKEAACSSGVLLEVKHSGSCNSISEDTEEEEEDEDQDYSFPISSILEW

[16] = biological target: Fibroblast growth factor 2 (Homo sapiens) (UniProt P09038); assay: basic fibroblast growth factor binding to printed compounds – biochemical, small-molecule microarray, 635/667 nm fluorescence, primary screen (AID 1133); details: FGF2, fluorescence 635/667, higher = more signal
Fibroblast growth factor 2 (Homo sapiens), sequence (P09038 whole entry, looked up): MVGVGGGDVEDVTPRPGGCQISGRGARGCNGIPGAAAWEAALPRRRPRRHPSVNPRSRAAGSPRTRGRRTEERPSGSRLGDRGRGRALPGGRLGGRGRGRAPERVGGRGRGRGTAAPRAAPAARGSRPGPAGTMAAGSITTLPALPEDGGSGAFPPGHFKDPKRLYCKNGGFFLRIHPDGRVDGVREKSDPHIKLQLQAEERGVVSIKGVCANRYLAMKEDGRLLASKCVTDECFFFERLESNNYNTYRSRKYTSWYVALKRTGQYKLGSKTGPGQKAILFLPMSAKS

[17] = JC-1 mitochondrial potential readout, lung cancer cells – cell-based, A549, JC-1 fluorescence, basal, 24 h, 100 nL, profiling panel (AID 1138); details: higher = more signal;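 note: A549 lung adenocarcinoma cells under basal conditions with no added stimulus; test concentration not given here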
[18] = test system: Lefty1; assay: Lefty1 protein binding to printed compounds – biochemical, small-molecule microarray, 635/667 nm fluorescence, primary screen (AID 1139); details: fluorescence 635/667, higher = more signal
[19] = test system: wheat germ agglutinin (Triticum aestivum), Alexa647-labelled; assay: Alexa647-WGA lectin binding to printed small molecules – biochemical, small-molecule microarray, 635/667 nm fluorescence, artefact control for SMM control-protein annotation, profiling panel (AID 1140); details: WGA-A647 binding, 635 nm fluorescence, higher = more signal;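 note: score merges 667 nm feature emission with signal to noise over triplicate slides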
[20] = biological target: Luciferin 4-monooxygenase (Photinus pyralis) (UniProt P08659); assay: inhibition of purified Photinus pyralis luciferase – biochemical, luminescence, purified enzyme, 2006 set, primary screen (AID 1141); details: purified firefly luciferase, SteadyGlo luminescence, 30 min; higher = more signal, called active from +8 up or from −8 down;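 note: cell-free assay with purified firefly luciferase at 100 ng per well in PBS; test concentration not given here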
Luciferin 4-monooxygenase (Photinus pyralis), sequence (P08659 whole entry, looked up): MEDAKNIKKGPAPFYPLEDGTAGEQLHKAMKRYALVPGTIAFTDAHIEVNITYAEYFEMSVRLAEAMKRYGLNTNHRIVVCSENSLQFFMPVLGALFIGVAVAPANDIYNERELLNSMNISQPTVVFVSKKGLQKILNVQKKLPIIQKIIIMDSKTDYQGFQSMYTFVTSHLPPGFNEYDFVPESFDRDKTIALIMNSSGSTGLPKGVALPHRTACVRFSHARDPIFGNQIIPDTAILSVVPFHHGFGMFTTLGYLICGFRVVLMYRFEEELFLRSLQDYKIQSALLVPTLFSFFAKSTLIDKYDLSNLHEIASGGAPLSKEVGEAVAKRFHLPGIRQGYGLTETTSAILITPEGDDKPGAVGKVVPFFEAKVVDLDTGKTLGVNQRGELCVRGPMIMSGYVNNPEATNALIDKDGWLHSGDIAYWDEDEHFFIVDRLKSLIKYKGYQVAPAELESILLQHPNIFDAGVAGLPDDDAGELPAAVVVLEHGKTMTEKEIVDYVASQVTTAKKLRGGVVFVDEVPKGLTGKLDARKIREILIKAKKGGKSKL

| Structure (SMILES) | composite z-score [1] | composite Z-score [2] | composite z-score [3] | composite z-score [4] | composite z-score [5] | composite z-score [6] | composite z-score [7] | composite z-score [8] | composite z-score [9] | composite z-score [10] | composite z-score [11] | composite z-score [12] | composite z-score [13] | composite z-score [14] | composite z-score [15] | composite z-score [16] | z-score [17] | composite z-score [18] | composite z-score [19] | z-score [20] |
| --- | --- | --- | --- | --- | --- | --- | --- | --- | --- | --- | --- | --- | --- | --- | --- | --- | --- | --- | --- | --- |
| Cc1ccc(S[C@]2(C(=O)NCC(F)(F)F)CC(=O)N(Cc3ccccc3)[C@@H]2c2ccc(CO)cc2I)cc1 | 0.132 | 0.184 (inactive) | -0.212 | -0.183 | 0.679 | 1.21 | 1.57 | 0.0687 | -0.151 | -0.203 | 0.905 | 0.676 | -0.315 | 0.0957 | -0.0488 | -0.177 | 0.16 | -0.779 | 0.626 | 0.424 (inactive) |
| CC(C)N1C(=O)c2ccccc2[C@@H](C(=O)NC2CC2)[C@@H]1c1ccc(CO)cc1 | 0.368 | 0.131 (inactive) | 0.0246 | -0.161 | 0.742 | 0.467 | 0.37 | 0.343 | 0.593 | 0.697 | 1.89 | 0.934 | -0.361 | 0.868 | 1.04 | 1.08 | 1.04 | 0.147 | 0.22 | -0.161 (inactive) |
| CN(C)C(=O)[C@]1(CCS(=O)(=O)c2ccccc2)N=C(c2ccc(OCCCO)cc2)O[C@@H]1c1ccccc1N=[N+]=[N-] | 0.963 | -0.0275 (inactive) | 0.545 | 0.111 | 0.689 | 2.93 | 0.108 | 1.29 | 0.555 | 1.16 | 1.21 | 1.27 | 1.46 | 1.02 | 1.44 | 0.943 | 1.08 | 0.762 | 0.941 | -12.3 (active) |
| CC(C)Cc1ccc(CN2CC[C@@H](NC(=O)Nc3ccccc3)C2)cc1 | 0.476 | -0.119 (inactive) | -0.133 | -0.0974 | 0.119 | -0.104 | 0.397 | -0.0489 | 0.214 | -0.0211 | -0.0844 | -1.63 | 0.0749 | 0.494 | -0.182 | -0.0224 | -0.749 | 0.08 | 0.244 | 0.398 (inactive) |
| CN(C)CCCCNC(=O)[C@@H]1C[C@@H]2C(=O)N[C@@H](Cc3ccccc3)C(=O)N2[C@@H]1c1cccc(OCCO)c1 | -0.0493 | 1.1 (inactive) | -0.239 | -0.153 | 0.74 | 2.59 | 1.11 | 1.06 | 1.08 | 1.07 | 2.09 | 0.579 | -0.0323 | 0.513 | 1.33 | 1.75 | 1.53 | 1.65 | 0.645 | -2.68 (inactive) |
| COC(=O)[C@@]1(Cc2ccc(OC)cc2)[C@H]2c3cc(C(=O)N(C)C)n(CCO)c3C[C@H]2CN1C(=O)c1ccccc1 | 0.625 | 0.126 (inactive) | -0.102 | 0.257 | 0.935 | 1.19 | 0.971 | -0.924 | -0.784 | 0.001 | 0.214 | 0.498 | 1.45 | 0.662 | -0.603 | -0.545 | 0.782 | -1.19 | 0.946 | 2.04 (inactive) |
| COc1ccc(NC(=O)O[C@H]2[C@H](OC(=O)Nc3ccccc3)[C@@H](OC(=O)Nc3ccccc3)[C@@H](OC)O[C@@H]2CO)cc1 | 0.137 | -0.275 (inactive) | -0.0003 | -0.0878 | 0.761 | 2.8 | 0.624 | 1.29 | 0.402 | 1.13 | 1.77 | 1.21 | 0.634 | 0.825 | 1.34 | 1.72 | -0.506 | 0.512 | 0.626 | 0.0551 (inactive) |
| CC(C)C(=C=CC[C@H](O)c1cccc(OCCO)c1)C[C@H](O)c1cc(Cl)cc(Cl)c1O | 0.773 | -0.0673 (inactive) | 0.0916 | -0.154 | 0.374 | 1.14 | 0.0431 | 0.801 | -0.331 | 0.943 | -0.397 | 0.637 | 0.295 | 0.713 | 1.31 | 0.484 | 0.487 | 1.3 | 0.628 | -0.316 (inactive) |
| C[N+](C)(C)CCCCCCNC(=O)[C@H]1C[C@H]2C(=O)NCC(=O)N2[C@H]1c1ccc(O)cc1 | -0.0386 | 1.17 (inactive) | -0.114 | -0.149 | 0.422 | 1.21 | 0.255 | 1.12 | 0.856 | 0.758 | 2.46 | 0.996 | -0.0037 | 0.211 | 1.37 | 1.67 | -1 | 1.59 | 0.195 | 0.836 (inactive) |
| COC(=O)c1ccc([C@H](NC(=O)c2ccco2)[C@]2(C)C[C@H]2C2CCCCC2)cc1 | 0.678 | 0.0201 (inactive) | 0.0179 | -0.0391 | -0.227 | 1.43 | -0.164 | -0.552 | -1.17 | 0.208 | -0.162 | -0.678 | -0.59 | -0.293 | -0.633 | -1.11 | -0.573 | -1.58 | 0.638 | 1.34 (inactive) |
| COc1ccc([Si](C)(C)[C@@H]2[C@@H](CCO)O[C@]3(C(=O)N(Cc4ccc(N5CCCCC5=O)cc4)c4ccccc43)[C@H]2C)cc1 | 0.116 | 0.385 (inactive) | 0.033 | -0.0515 | 0.304 | 0.828 | 0.503 | 1.31 | 0.507 | 1.12 | 2.21 | 1.14 | -0.0284 | 0.842 | 1.07 | 1.1 | 1.74 | 0.572 | 0.916 | -1.24 (inactive) |
| CCOC(=O)C[C@H]1[C@H](OC(=O)Cc2ccc3c(c2)OCO3)[C@@H](NC(=O)CC(C)C)c2cc(OCCCO)ccc2N1C(=O)Cc1ccc(OC)cc1 | 0.779 | -0.867 (inactive) | -0.0328 | -0.0288 | 0.0138 | 0.775 | 0.166 | 0.282 | -0.226 | -0.622 | -0.114 | 0.0383 | -0.224 | 0.641 | -0.123 | 0.11 | 0.903 | -0.194 | 0.62 | -1.91 (inactive) |
| CCOC(=O)C[C@H]1[C@H](OC(=O)c2ccccc2-c2ccccc2)[C@@H](NC(=O)C2CCCCC2)c2cc(OCCCO)ccc2N1C(=O)Cc1ccc(OC)cc1 | 0.0179 | -0.483 (inactive) | -0.046 | -0.122 | 0.0935 | 0.0644 | 0.0035 | -0.0019 | -0.292 | 0.0384 | 0.0271 | -0.525 | 0.559 | -0.873 | -0.211 | -0.377 | 1.58 | 0.442 | 0.752 | 0.0079 (inactive) |
| [N-]=[N+]=NCc1ccccc1C[C@@]1(C(=O)N2CCOCC2)N=C(c2ccc(OCCCO)cc2)O[C@@H]1c1ccccc1 | 0.851 | 0.879 (inactive) | 0.056 | 0.0012 | 0.617 | 2.92 | 0.491 | 1.11 | -0.577 | 1.08 | 3.12 | 1.18 | 0.406 | 0.884 | 0.734 | 0.399 | -0.667 | -0.379 | 0.529 | -0.469 (inactive) |
| COC(=O)[C@@]1(Cc2ccc(OC)cc2)[C@@H]2C(=CC(=O)[C@H]2CC(=O)C(=O)N(C)C)CN1C(=O)c1ccccc1 | 0.982 | -0.0238 (inactive) | 0.848 | 0.358 | 0.777 | 2.47 | 0.536 | 1.31 | -0.501 | 1.11 | 0.318 | 1.23 | 0.242 | 0.833 | 0.433 | -0.139 | 0.437 | -0.973 | 0.521 | 2.12 (inactive) |
| O=C1C[C@@](C(=O)NCCN2CCOCC2)(c2ccc([N+](=O)[O-])cc2)[C@@H](c2ccc(CO)cc2I)N1C1CCCCC1 | 0.614 | 0.142 (inactive) | -0.095 | -0.14 | 0.659 | 1.74 | 1.07 | 0.761 | 0.473 | 0.416 | 1.27 | 1.24 | 0.211 | -0.415 | 1.15 | 0.94 | 1.8 | 0.992 | 0.308 | 1.35 (inactive) |
| COCCCNC(=O)[C@@]1(Cc2ccccc2CN=[N+]=[N-])N=C(c2ccc(OCCCO)cc2)O[C@H]1c1ccccc1 | 0.954 | 0.443 (inactive) | 0.269 | -0.0006 | 0.254 | 2.85 | 0.832 | 1.3 | -0.751 | 1.03 | 1.75 | 1.23 | 0.895 | 0.991 | 1.25 | 0.14 | -0.0671 | 0.365 | 0.73 | 0.094 (inactive) |
